# Laboratory results published in PubChem BioAssay AID1740 (National Center for Advancing Translational Sciences (NCATS), 2009).
# Inconclusive results are not listed. Values without a mark were called inactive. The source made the active and inactive calls. Calls follow the shape of the dose curve; as a rule, active = well fitted activation curve with a large enough effect; inconclusive = small, poorly fitted or top-dose-only effect; inactive = no such curve, though single readings can be large or run the other way.
# Assay: Confirmation Concentration-Response Assay for Enhancers of SMN2 Splice Variant Expression
# Details: HEK293 SMN2-exon7-luciferase splicing reporter, luminescence, 30-36 h; series mostly up to 22.7 µM; activation: at the top concentration
# Description: NIH Chemical Genomics Center [NCGC] NIH Molecular Libraries Probe Production centers Network [MLPCN] MLPCN Grant: R03 MH084179-01 Assay Submitter (PI): Elliot Androphy NCGC Assay Overview: Spinal muscular atrophy (SMA) is caused by insufficient levels of the survival motor neuron protein SMN. The SMN locus on chromosome 5q13 contains two inverted copies of SMN called SMN1 and SMN2 which are 99% identical at the amino acid level. SMN1 is a fully functional protein and SMN2 skips exon 7 90% of the time. Skipping of exon 7 produces non-functional protein product. 10% of the SMN2 protein includes exon 7 and is fully functional. In the SMA disease state, mutations in the SMN1 locus are the cause of the disease state. Because only 10% of SMN2 is of the fully functional form, it is not sufficient to overcome the deficiency produced by the loss of the SMN1 product. A therapy that either increase the amount of SMN2 product made or to increase the inclusion of exon 7 has been proposed for the treatment of SMA. We have designed an assay to identify small molecules that can increase the amount of functional SMN2 product by appending a luciferase reporter gene after the native SMN2 gene, such that inclusion of exon 7 in the expressed product places the luciferase sequence in frame, thus generating functional luciferase enzyme.
# NCGC Assay Protocol Summary: This screen utilizes a luciferase reporter gene assay, combining the promoter with the major portion of the native SMN2 cDNA (exons 1 -7, intron 8 , exon 8 fused to luciferase) stably expressed in HEK293 cells. Compounds that increase luciferase signal presumably enhance expression of the functional SMN2 splice variant. Passaging media contained DMEM w/ glutamax (+phenol red) 10% FCS, 1x pen/strep, 200 ug/ml hygro, 1x sodium pyruvate. Assay media contained DMEM w/ glutamax (-phenol red) 10% FCS, 1x pen strep, 1x pyruvate Sequence, Parameter, Value, Description (1) Cells, 5 uL, 2000 cells/well, 1536 TC treated White solid bottom plate (2) Time, 10-12 hours, 37C 5% CO2 (3) Compound, 23 nl, MLSMR Library (4) Control Compound, 23 nL, Sodium butyrate st 4.5mM (final) conc (5) Time, 30-36 hours, 37C 5% CO2 (6) Reagent, 3 ul, One Glo (TM) from Promega (7) Time, 5-15 minutes, Room temp (8) Detector, Viewlux: luminescent read, 60 second integration, high speed 2x binning Keywords: Spinal muscular atrophy, SMA, SMN2, high throughput screening, MLSMR, MLPCN, NIH Roadmap, qHTS and NCGC
Structure (SMILES),activation,Potency
C[C@@H]1O[C@@H](O[C@H]2C[C@@H](O)[C@]3(CO)[C@H]4[C@H](O)C[C@]5(C)[C@@H](C6COC(=O)C6)CC[C@]5(O)[C@@H]4CC[C@]3(O)C2)[C@H](O)[C@H](O)[C@H]1O (some centres undefined),-43.8% [at 46.1 µM],–
O=C(C1CCN(c2nc3ccc(Br)cc3s2)CC1)N1CCC2(CC1)OCCO2,-4.36%,–
COc1ccc(CNC(=O)c2ccc(C(C)C)cc2)cc1,–,5.01 µM (active)
CCc1ccc2nc(N3CCC(C(=O)N4CCC5(CC4)OCCO5)CC3)sc2c1,7.5%,–
